Source: PubChem BioAssay (Tox21)
Values without a mark were called inactive. Results filed as inconclusive are left out. A call without a number means that no potency is given here. Active and inactive are the calls of the source. Unless noted, calls come from the whole dose curve.

What was measured:
[1] = Nuclear factor erythroid 2-related factor 2/antioxidant responsive element (Nrf2/ARE) small molecule agonists: qHTS cell viability counter screen in human keratinocytes (AID 1919968; active = well fitted curve in the direction sought with a large enough effect in the repeat runs; an effect the other way counts as inactive or inconclusive; note: nearly all actives have a fitted effect of over 55% in size; note: potency is the fitted concentration of half-maximal effect)
Outline: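 Cells of the KeratinoSens line were plated at 1,500 per well and left for 5 h before compound transfer from DMSO stocks. After a 23 h incubation (37 C, 5% CO2), CellTiter-Fluor was added. Signal was taken as fluorescence intensity 1 h later.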

[2] = target: Gonadotropin-releasing hormone receptor (Homo sapiens) (UniProt P30968); assay: Human gonadotropin-releasing hormone receptor (GnRHR) small molecule agonists, calcium flux assay in GnRHR-HEK293 cells (AID 1920063); note: nearly all actives have a fitted effect of over 35% in size
Outline: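 Compounds dissolved in DMSO are pin-transferred onto dye-loaded GnRHR-HEK293 cells, which were seeded 18 h before at 37 C/5% CO2. Calcium signal is read as fluorescence intensity at 1 s intervals for 3 min.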

[3] = target: KiSS-1 receptor (Homo sapiens) (UniProt Q969F8); assay: Human kisspeptin (KISS1R) small molecule agonists, calcium flux assay in KISS1R-HEK293 cells (AID 1920064; active = well fitted curve in the direction sought with a large enough effect in the repeat runs; an effect the other way counts as inactive or inconclusive)
Outline: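 Cell line: HEK293, stable human KISS1R. Dye loading 1 h at 37 C after 18 h culture. Read: kinetic fluorescence, 480/540 nm, 3 min at 1 s intervals.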

[4] = G protein-coupled receptor (GPCR) small molecule agonists, calcium flux assay: HEK293 wild type cell line counter screen (AID 1920065)
Outline: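 Tox21 10K compounds, 15 concentrations each in triplicate, pin-transferred in DMSO onto dye-loaded cells; kinetic read at 480/540 nm for 3 min, 1 s intervals.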

[5] = p53 small molecule agonists, cell-based qHTS assay with human liver microsomes: qHTS cell viability counter screen (AID 1963579); note: nearly all actives have a fitted effect of over 45% in size; note: potency is the fitted concentration of half-maximal effect
Outline: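 Metabolically activated exposure: compounds, human liver microsomes and NADPH (0.5 mg/mL final apiece) were added to p53RE-bla cells seeded 5 h earlier, left 16 h at 37 C, and then assessed for viability by CellTiter-Glo luminescence.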

[6] = p53 small molecule agonists, cell-based qHTS assay with rat liver microsomes: qHTS cell viability counter screen (AID 1963580); note: nearly all actives have a fitted effect of over 45% in size; note: potency is the fitted concentration of half-maximal effect
Outline: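 Counter screen for cytotoxicity under metabolic activation: rat liver microsomes and NADPH, 0.5 mg/mL final each, added with compounds to p53RE-bla HCT-116 cells; 16 h at 37 C, then ATP luminescence read.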

[7] = p53 small molecule agonists, cell-based qHTS assay: qHTS cell viability counter screen (AID 1963581); note: nearly all actives have a fitted effect of over 45% in size
Outline: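 ATP content measured by luminescence in HCT-116 p53RE-bla cells treated 16 h at 37 C, same wells as the reporter screen.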

[8] = target: 5-hydroxytryptamine receptor 2A (Homo sapiens) (UniProt P28223); assay: 5-hydroxytryptamine receptor 2A (HTR2A) small molecule agonists, cell-based qHTS assay (AID 1963587); note: nearly all actives have a fitted effect of over 30% in size
Outline: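 HTR2A-CHO cells, plated 18 h at 37 C/5% CO2, dye-loaded 1 h at 37 C; compounds in DMSO added by pin tool (agonist mode). Intracellular calcium flux read as kinetic fluorescence on FDSS over 2 min at 1 s intervals.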

[9] = target: Muscarinic acetylcholine receptor M1 (Homo sapiens) (UniProt P11229); assay: Cholinergic receptor muscarinic 1 (CHRM1) small molecule agonists, cell-based qHTS assay (AID 1963589); note: nearly all actives have a fitted effect of over 35% in size
Outline: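 Homogeneous fluorescence calcium flux, agonist mode. Human M1-expressing CHO cells; compound dosed at 15 concentrations, three independent runs; signal sampled every 1 sec.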

[10] = cAMP Responsive Elements (CRE) small molecule antagonists, cell-based qHTS assay (AID 1963591; active = well fitted inhibition curve with a large enough effect in the signal ratio in the repeat runs, not every such curve was filed as active; the % refers to the signal ratio)
Outline: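 First, CRE-bla HEK293T cells settled 18 h at 37 C. Next, compound and 0.25 uM final NKH477 were applied for 3 h. Last, LiveBLAzer B/G substrate was loaded for 2 h at room temperature.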

[11] = target: D(2) dopamine receptor (Homo sapiens) (UniProt P14416); assay: Dopamine D2 receptor (DRD2) small molecule agonists, cell-based qHTS assay (AID 1963594); note: nearly all actives have a fitted effect of over 35% in size
Outline: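 HEK293 cells stably expressing DRD2 were cultured 24 h at 37 C, then given Ro20-1724 (0.1 mM final) and compounds for 10 min at room temperature. NKH477 (200nM) was then added for 30 min. cAMP was read by HTRF.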

[12] = target: D(2) dopamine receptor (Homo sapiens) (UniProt P14416); assay: Dopamine D2 receptor (DRD2) small molecule antagonists, cell-based qHTS assay (AID 1963595; active = well fitted inhibition curve with a large enough effect in the signal ratio in the repeat runs, with a control signal flat; the % refers to the signal ratio)
Outline: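 Readout: HTRF cAMP, cAMP-d2 competing with cellular cAMP for anti-cAMP cryptate, read after 1 h. Cells: DRD2-HEK293. Conditions: 0.1 mM Ro20-1724, 12 nM quinpirole, 200 nM NKH477, 30 min RT.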

[13] = target: 5-hydroxytryptamine receptor 2A (Homo sapiens) (UniProt P28223); assay: 5-hydroxytryptamine receptor 2A (HTR2A) small molecule antagonists, cell-based qHTS assay (AID 1963586); note: nearly all actives have a fitted effect of over 45% in size
Outline: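 CHO cells stably expressing human HTR2A were plated for 18 h at 37 C, then loaded with calcium dye for 1 h. Compounds were preincubated 5 min at room temperature before DOI (4 nM solution) was added. Kinetic fluorescence was read for 3 min.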

[14] = target: Muscarinic acetylcholine receptor M1 (Homo sapiens) (UniProt P11229); assay: Cholinergic receptor muscarinic 1 (CHRM1) small molecule antagonists, cell-based qHTS assay (AID 1963588); note: nearly all actives have a fitted effect of over 40% in size
Outline: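 Compounds were tested at 15 concentrations in three independent runs. Dye-loaded CHRM1-CHO cells were exposed 5 min at room temperature before stimulation by acetylcholine added at 50nM. Intracellular calcium was read kinetically on FDSS for 3 min.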

[15] = target: Beta-2 adrenergic receptor (Homo sapiens) (UniProt P07550); assay: Adrenergic beta2 receptor (ADRB2) small molecule antagonists, cell-based qHTS assay (AID 1963592); note: series mostly up to about 92 µM; nearly all actives have a fitted effect of over 50% in size
Outline: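 Assay format: CHO-ADRB2 cells, 18-20hr seeding at 37C/5% CO2, then compound plus 1nM isoproterenol agonist mix for 0.5hr RT. Homogeneous time-resolved fluorescence cAMP detection after 1hr, expressed as 665/615 nm ratio.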

[16] = target: Beta-2 adrenergic receptor (Homo sapiens) (UniProt P07550); assay: Adrenergic beta2 receptor (ADRB2) small molecule agonists, cell-based qHTS assay (AID 1963593);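 note: CHO cells stably overexpressing human ADRB2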
Outline: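 CHO cells stably over-expressing ADRB2 were plated overnight at 37C, then dosed with compounds plus a stimulation mix containing 100uM IBMX and 25uM Ro-20-1724 for 0.5hr at room temperature. cAMP was measured by HTRF competition, 1hr.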

[17] = cAMP Responsive Elements (CRE) small molecule agonists, cell-based qHTS assay (AID 1963590)
Outline: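 HEK 293T cells stably bearing CRE-bla were plated at 2,000 cells per well and rested 18 h. Compounds, positive controls or DMSO were added for 3 h at 37 C. LiveBLAzer B/G substrate was then loaded for 2 h at room temperature.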

Chain of Beta-2 adrenergic receptor (Homo sapiens) (P07550 whole entry, looked up): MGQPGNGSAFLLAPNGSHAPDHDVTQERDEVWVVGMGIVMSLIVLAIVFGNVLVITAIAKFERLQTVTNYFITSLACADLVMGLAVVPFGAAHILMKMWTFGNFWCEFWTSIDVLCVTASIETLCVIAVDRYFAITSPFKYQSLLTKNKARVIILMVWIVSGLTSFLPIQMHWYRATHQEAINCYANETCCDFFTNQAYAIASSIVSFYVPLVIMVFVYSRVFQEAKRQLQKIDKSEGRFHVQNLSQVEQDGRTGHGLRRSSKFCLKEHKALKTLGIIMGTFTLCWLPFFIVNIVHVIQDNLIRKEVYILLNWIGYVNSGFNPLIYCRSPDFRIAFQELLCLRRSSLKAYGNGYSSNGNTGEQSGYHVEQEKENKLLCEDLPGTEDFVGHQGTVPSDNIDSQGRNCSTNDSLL
Chain of D(2) dopamine receptor (Homo sapiens) (P14416 whole entry, looked up): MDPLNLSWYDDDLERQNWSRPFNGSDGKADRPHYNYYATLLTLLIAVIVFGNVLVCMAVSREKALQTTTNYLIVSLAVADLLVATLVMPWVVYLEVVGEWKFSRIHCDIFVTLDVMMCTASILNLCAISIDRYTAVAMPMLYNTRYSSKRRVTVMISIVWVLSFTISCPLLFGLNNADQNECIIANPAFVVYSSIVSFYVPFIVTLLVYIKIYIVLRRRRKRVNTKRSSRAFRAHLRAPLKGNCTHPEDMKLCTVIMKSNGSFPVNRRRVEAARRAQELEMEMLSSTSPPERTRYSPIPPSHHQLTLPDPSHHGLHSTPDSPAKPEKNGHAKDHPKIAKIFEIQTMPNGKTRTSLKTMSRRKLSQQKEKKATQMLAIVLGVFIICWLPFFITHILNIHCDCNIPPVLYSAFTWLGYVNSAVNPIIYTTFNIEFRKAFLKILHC
Chain of Muscarinic acetylcholine receptor M1 (Homo sapiens) (P11229 whole entry, looked up): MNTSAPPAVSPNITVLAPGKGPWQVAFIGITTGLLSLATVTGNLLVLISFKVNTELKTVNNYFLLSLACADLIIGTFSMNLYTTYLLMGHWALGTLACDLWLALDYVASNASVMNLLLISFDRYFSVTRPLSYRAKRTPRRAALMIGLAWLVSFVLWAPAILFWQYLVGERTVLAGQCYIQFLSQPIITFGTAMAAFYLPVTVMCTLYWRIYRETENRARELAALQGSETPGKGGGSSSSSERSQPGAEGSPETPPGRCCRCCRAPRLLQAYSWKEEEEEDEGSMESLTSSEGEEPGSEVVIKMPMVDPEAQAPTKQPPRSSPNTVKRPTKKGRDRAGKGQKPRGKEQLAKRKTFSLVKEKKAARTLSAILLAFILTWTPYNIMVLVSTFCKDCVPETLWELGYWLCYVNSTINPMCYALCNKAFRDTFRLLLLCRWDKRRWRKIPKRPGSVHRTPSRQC
Chain of Gonadotropin-releasing hormone receptor (Homo sapiens) (P30968 whole entry, looked up): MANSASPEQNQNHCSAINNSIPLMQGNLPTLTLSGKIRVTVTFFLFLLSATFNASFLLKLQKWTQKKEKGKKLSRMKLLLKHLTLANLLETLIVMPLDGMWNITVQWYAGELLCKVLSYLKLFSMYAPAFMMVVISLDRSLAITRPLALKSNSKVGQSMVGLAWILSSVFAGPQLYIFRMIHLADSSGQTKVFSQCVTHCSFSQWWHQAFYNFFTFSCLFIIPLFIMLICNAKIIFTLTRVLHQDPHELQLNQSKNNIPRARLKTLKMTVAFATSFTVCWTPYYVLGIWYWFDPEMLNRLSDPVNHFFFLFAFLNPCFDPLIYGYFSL
Chain of KiSS-1 receptor (Homo sapiens) (Q969F8 whole entry, looked up): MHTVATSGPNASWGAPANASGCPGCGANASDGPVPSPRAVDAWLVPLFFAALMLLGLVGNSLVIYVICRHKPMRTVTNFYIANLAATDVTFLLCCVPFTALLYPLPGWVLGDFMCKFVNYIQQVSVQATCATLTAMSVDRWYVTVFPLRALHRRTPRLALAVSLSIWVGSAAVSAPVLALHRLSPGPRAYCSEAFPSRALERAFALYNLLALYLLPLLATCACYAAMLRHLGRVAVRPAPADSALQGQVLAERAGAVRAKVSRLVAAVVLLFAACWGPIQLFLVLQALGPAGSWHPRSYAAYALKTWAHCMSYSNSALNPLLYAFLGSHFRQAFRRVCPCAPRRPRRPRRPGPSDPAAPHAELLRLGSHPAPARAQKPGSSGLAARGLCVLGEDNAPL
Chain of 5-hydroxytryptamine receptor 2A (Homo sapiens) (P28223 whole entry, looked up): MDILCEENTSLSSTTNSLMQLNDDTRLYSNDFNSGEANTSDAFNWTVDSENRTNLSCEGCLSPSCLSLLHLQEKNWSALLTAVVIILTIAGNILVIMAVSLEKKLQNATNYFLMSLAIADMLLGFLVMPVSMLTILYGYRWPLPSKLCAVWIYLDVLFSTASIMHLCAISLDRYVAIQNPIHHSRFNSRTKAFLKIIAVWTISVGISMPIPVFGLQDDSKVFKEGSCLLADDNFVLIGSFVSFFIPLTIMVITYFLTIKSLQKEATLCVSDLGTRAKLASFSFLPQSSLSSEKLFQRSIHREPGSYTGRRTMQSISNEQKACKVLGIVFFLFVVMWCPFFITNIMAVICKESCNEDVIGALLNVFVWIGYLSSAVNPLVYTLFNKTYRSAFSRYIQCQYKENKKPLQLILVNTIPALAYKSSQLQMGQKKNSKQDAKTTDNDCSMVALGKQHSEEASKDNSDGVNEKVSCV

| Structure (SMILES) | Potency [1] | Potency [2] | Potency [3] | Potency [4] | Potency [5] | Potency [6] | Potency [7] | Potency [8] | Potency [9] | Potency [10] | Potency [11] | Potency [12] | Potency [13] | Potency [14] | Potency [15] | Potency [16] | Potency [17] |
| --- | --- | --- | --- | --- | --- | --- | --- | --- | --- | --- | --- | --- | --- | --- | --- | --- | --- |
| COC(=O)C1=C(C)NC(C)=C(C(=O)OC(C)C)C1c1cccc2nonc12 (configuration not stated) | inactive | inactive | inactive | inactive | inactive | inactive | inactive | inactive | inactive | inactive | inactive | inactive |  |  |  |  |  |
| CCCCCCCCCCCC(=O)OCC(O)CO (configuration not stated) | inactive | inactive | inactive | inactive | inactive | inactive | inactive |  | inactive | inactive | inactive | inactive | inactive | inactive | inactive | inactive |  |
| C1CCC2(CCCCO2)OC1 | inactive | inactive | inactive | inactive | inactive | inactive |  | inactive | inactive | inactive | inactive | inactive | inactive | inactive | inactive | inactive | inactive |
| O=C1C=CC(=O)N1 | 28 µM (active) | inactive | inactive | inactive | 21 µM (active) | 29.6 µM (active) |  | inactive | inactive |  | inactive |  | inactive | inactive |  |  |  |
| CC(C)O.CC(C)O.CCOC(=O)/C=C(\C)O.CCOC(=O)/C=C(\C)O.[Ti] | inactive | inactive | inactive | inactive | inactive |  | inactive | inactive | inactive | inactive | inactive | inactive | inactive | inactive | inactive | inactive | inactive |
| Cc1ccc(Br)cc1 | inactive | inactive | inactive | inactive |  | inactive | inactive | inactive | inactive | inactive | inactive | inactive | inactive | inactive | inactive |  |  |
| NCCc1ccn[nH]1 | inactive | inactive | inactive | inactive | inactive |  | inactive | inactive | inactive | inactive |  | inactive |  |  | inactive | inactive | inactive |
